Experimental data: PubChem BioAssay (NCI)
This is part of a sample that, as a whole, favours compounds with a hit. Of some 83,000 tested, about 20% had one in any assay.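 Cells were grown in 96-well plates and exposed to the test compound at a single concentration for 48 hours; results are reported as percent growth, with values below 10 considered active.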 Active and inactive are the calls of the source.

Tests used:
Assay in all cases: NCI-60 one-dose screen, 48 h (100 = growth as untreated, 0 = no growth, -100 = all killed)
Conditions in all cases: 10 µM unless noted
SK-MEL-2 melanoma = system: SK-MEL-2 melanoma
EKVX NSCLC = system: EKVX NSCLC
SN12C renal = system: SN12C renal
UO-31 renal = system: UO-31 renal
TK-10 renal = system: TK-10 renal
ACHN renal = system: ACHN renal
A498 renal = system: A498 renal
CCRF-CEM leukemia = system: CCRF-CEM leukemia
MOLT-4 leukemia = system: MOLT-4 leukemia
SR leukemia = system: SR leukemia
RPMI-8226 leukemia = system: RPMI-8226 leukemia
OVCAR-8 ovarian = system: OVCAR-8 ovarian
OVCAR-5 ovarian = system: OVCAR-5 ovarian
OVCAR-4 ovarian = system: OVCAR-4 ovarian
SK-OV-3 ovarian = system: SK-OV-3 ovarian
IGROV1 ovarian = system: IGROV1 ovarian
OVCAR-3 ovarian = system: OVCAR-3 ovarian
HS 578T breast = system: HS 578T breast
NCI/ADR-RES ovarian = system: NCI/ADR-RES ovarian

Measured: growth

Brc1ccc2c(c1)c(-c1nc(-c3c[nH]c4ncccc34)cs1)cn2CCCN1CCCCC1
inactive: SK-MEL-2 melanoma 36.8% | EKVX NSCLC 50.1% | SN12C renal 25.3% | TK-10 renal 76.2% | A498 renal 77% | OVCAR-5 ovarian 32.3% | OVCAR-4 ovarian 48.4% | SK-OV-3 ovarian 63.1% | HS 578T breast 52.1% | NCI/ADR-RES ovarian 13.4%
active: UO-31 renal -52% | ACHN renal -23.7% | CCRF-CEM leukemia -35.5% | MOLT-4 leukemia -44.6% | SR leukemia -47.5% | RPMI-8226 leukemia -47.9% | OVCAR-8 ovarian 1.18% | IGROV1 ovarian 6.09% | OVCAR-3 ovarian -64.3%

CCCCC[C@H]1CC=C2C(=O)C(Cl)=C[C@@H]2CC=CCCCC(=O)O[C@@H](CCCCC)CC=C2C(=O)C(Cl)=C[C@@H]2CC=CCCCC(=O)O[C@@H](CCCCC)CC=C2C(=O)C(Cl)=C[C@@H]2CC=CCCCC(=O)O1
inactive: SK-MEL-2 melanoma 91.4% [8 µM] | EKVX NSCLC 96.6% [8 µM] | SN12C renal 43.1% [8 µM] | UO-31 renal 76.3% [8 µM] | TK-10 renal 151% [8 µM] | ACHN renal 69.6% [8 µM] | A498 renal 106% [8 µM] | MOLT-4 leukemia 10.4% [8 µM] | OVCAR-5 ovarian 144% [8 µM] | OVCAR-4 ovarian 59.9% [8 µM] | SK-OV-3 ovarian 120% [8 µM] | IGROV1 ovarian 36% [8 µM] | OVCAR-3 ovarian 17.3% [8 µM] | HS 578T breast 78% [8 µM] | NCI/ADR-RES ovarian 96.2% [8 µM]
active: CCRF-CEM leukemia 7.3% [8 µM] | SR leukemia 6.25% [8 µM] | RPMI-8226 leukemia 2.73% [8 µM] | OVCAR-8 ovarian -17.1% [8 µM]

Cc1csc(Nc2nc(-c3cccc(Br)c3)nc(C(Cl)(Cl)Cl)n2)n1
inactive: SK-MEL-2 melanoma 104% | EKVX NSCLC 22.8% | SN12C renal 78.5% | UO-31 renal 49.4% | TK-10 renal 49.9% | A498 renal 31.5% | CCRF-CEM leukemia 91.4% | MOLT-4 leukemia 80.7% | SR leukemia 67.7% | RPMI-8226 leukemia 35.8% | OVCAR-8 ovarian 75.6% | OVCAR-5 ovarian 69.9% | OVCAR-4 ovarian 76.8% | SK-OV-3 ovarian 76.1% | IGROV1 ovarian 91.9% | OVCAR-3 ovarian 14.9% | HS 578T breast 59.6% | NCI/ADR-RES ovarian 60.4%
active: ACHN renal 0.817%

COc1ccc2c(c1)c(-c1nc(-c3cn(C)c4ncccc34)cs1)cn2CCN
inactive: SK-MEL-2 melanoma 101% | EKVX NSCLC 56.5% | SN12C renal 76.3% | UO-31 renal 66.6% | TK-10 renal 92.4% | ACHN renal 69.4% | A498 renal 97.4% | CCRF-CEM leukemia 69% | MOLT-4 leukemia 29.7% | SR leukemia 27.4% | RPMI-8226 leukemia 75.8% | OVCAR-8 ovarian 71.1% | OVCAR-5 ovarian 78.1% | OVCAR-4 ovarian 41.1% | SK-OV-3 ovarian 94.9% | IGROV1 ovarian 41.8% | OVCAR-3 ovarian 88.8% | HS 578T breast 85.6% | NCI/ADR-RES ovarian 88.1%

Cc1cc(N2CCCCC2)nc(N(CCNc2ccnc3cc(Cl)ccc23)Cc2ccco2)n1
active: MOLT-4 leukemia 0.376% | SR leukemia -15.8% | RPMI-8226 leukemia -36.5% | OVCAR-3 ovarian -40%
inactive: SK-MEL-2 melanoma 76.4% | EKVX NSCLC 64.8% | SN12C renal 24% | UO-31 renal 40.6% | TK-10 renal 68.5% | ACHN renal 27.8% | A498 renal 61.3% | CCRF-CEM leukemia 10.2% | OVCAR-8 ovarian 22.3% | OVCAR-5 ovarian 50.2% | OVCAR-4 ovarian 43.2% | SK-OV-3 ovarian 77.9% | HS 578T breast 51.4% | NCI/ADR-RES ovarian 10.5%

C[C@H]1[C@@H]2[C@H]3CC[C@@H]4[C@@]5(C)Cc6c([nH]c7ccccc67)C(C)(C)[C@@H]5CC[C@@]4(C)[C@]3(C)CC[C@]23CO[C@]1(C)[C@@H](C(=O)/C=C/c1ccccn1)C3
inactive: SK-MEL-2 melanoma 115% | EKVX NSCLC 102% | SN12C renal 87.1% | UO-31 renal 60.4% | TK-10 renal 123% | ACHN renal 92.4% | A498 renal 101% | CCRF-CEM leukemia 63% | MOLT-4 leukemia 78.8% | SR leukemia 55.6% | RPMI-8226 leukemia 62.5% | OVCAR-8 ovarian 63.3% | OVCAR-5 ovarian 108% | OVCAR-4 ovarian 83.7% | SK-OV-3 ovarian 112% | IGROV1 ovarian 106% | OVCAR-3 ovarian 96.2% | HS 578T breast 87.7% | NCI/ADR-RES ovarian 100%

COc1ccc2c(c1)c(-c1nc(-c3cn(C)c4ncccc34)cs1)cn2CCCN1CCCCC1
active: ACHN renal 1.33% | CCRF-CEM leukemia 2.69% | SR leukemia -39.1% | RPMI-8226 leukemia -8.74% | OVCAR-3 ovarian -52.1%
inactive: SK-MEL-2 melanoma 102% | EKVX NSCLC 61.6% | SN12C renal 76.2% | UO-31 renal 62.9% | TK-10 renal 89.7% | A498 renal 74.7% | MOLT-4 leukemia 23.4% | OVCAR-8 ovarian 59.6% | OVCAR-5 ovarian 85.3% | OVCAR-4 ovarian 74.7% | SK-OV-3 ovarian 89.8% | IGROV1 ovarian 66.1% | HS 578T breast 73.7% | NCI/ADR-RES ovarian 69.5%

Cc1cc(N(CCNc2ccnc3cc(Cl)ccc23)Cc2ccco2)nc(Cl)n1
inactive: EKVX NSCLC 32.2% | A498 renal 20.8%
active: SK-MEL-2 melanoma -7.16% | SN12C renal -79.2% | UO-31 renal -97% | TK-10 renal -74.4% | ACHN renal -98.8% | CCRF-CEM leukemia 0.284% | MOLT-4 leukemia -26.2% | SR leukemia -14.5% | RPMI-8226 leukemia -29.5% | OVCAR-8 ovarian -26.6% | OVCAR-5 ovarian -37.5% | OVCAR-4 ovarian -59.7% | SK-OV-3 ovarian -36.3% | IGROV1 ovarian -72.1% | OVCAR-3 ovarian -89.5% | HS 578T breast 6.7% | NCI/ADR-RES ovarian -4.64%

Nc1ccccc1NC(=O)c1ccc(CN2CCC/C(=C\c3ccccn3)C2=O)cc1
active: A498 renal 7.96% | MOLT-4 leukemia 7.84%
inactive: SK-MEL-2 melanoma 27% | EKVX NSCLC 33.2% | SN12C renal 48.2% | UO-31 renal 25.4% | TK-10 renal 14.2% | ACHN renal 20.6% | CCRF-CEM leukemia 16.7% | SR leukemia 14.1% | RPMI-8226 leukemia 11.8% | OVCAR-8 ovarian 26.4% | OVCAR-5 ovarian 20.9% | OVCAR-4 ovarian 47.6% | IGROV1 ovarian 21.2% | OVCAR-3 ovarian 27.6% | HS 578T breast 36.2% | NCI/ADR-RES ovarian 28.7%

Cc1cc(Cl)nc(N(CCNc2ccnc3cc(Cl)ccc23)Cc2ccco2)n1
inactive: SK-MEL-2 melanoma 55.8% | EKVX NSCLC 63.6% | SN12C renal 33.5% | TK-10 renal 64% | ACHN renal 17.7% | A498 renal 70.2% | OVCAR-8 ovarian 45.3% | OVCAR-5 ovarian 80.5% | OVCAR-4 ovarian 53.1% | SK-OV-3 ovarian 123% | IGROV1 ovarian 38.3% | HS 578T breast 79.2% | NCI/ADR-RES ovarian 44.5%
active: UO-31 renal -33.5% | CCRF-CEM leukemia 8.24% | MOLT-4 leukemia 6.36% | SR leukemia -3.12% | RPMI-8226 leukemia -30.7% | OVCAR-3 ovarian -41.2%

N#CC1=C(N)Oc2c(sc3c(F)cccc23)C1c1ccc(Cl)cc1 (stereo not given)
active: SK-MEL-2 melanoma -3.89% | MOLT-4 leukemia 8.38% | OVCAR-3 ovarian 6.16%
inactive: EKVX NSCLC 51.4% | SN12C renal 36.2% | UO-31 renal 41.7% | TK-10 renal 78.4% | ACHN renal 42% | A498 renal 46.6% | CCRF-CEM leukemia 15.1% | SR leukemia 10.8% | RPMI-8226 leukemia 10.6% | OVCAR-8 ovarian 42.8% | OVCAR-5 ovarian 82.1% | OVCAR-4 ovarian 62.8% | SK-OV-3 ovarian 31% | IGROV1 ovarian 33.3% | HS 578T breast 40.6% | NCI/ADR-RES ovarian 14.4%

CCN1CCN(C(=O)[C@]23CCC(C)(C)C[C@@H]2C2=CC[C@@H]4[C@@]5(C)C/C(=C/c6cccnc6)C(=O)C(C)(C)[C@@H]5CC[C@@]4(C)[C@]2(C)CC3)CC1
inactive: SK-MEL-2 melanoma 41.9% | EKVX NSCLC 25.4% | SN12C renal 29.5% | UO-31 renal 33.3% | TK-10 renal 52.4% | ACHN renal 33.4% | A498 renal 45.1% | CCRF-CEM leukemia 33.4% | OVCAR-8 ovarian 27.1% | OVCAR-5 ovarian 83.8% | SK-OV-3 ovarian 56% | IGROV1 ovarian 51.6% | OVCAR-3 ovarian 28.6% | HS 578T breast 54.6%
active: MOLT-4 leukemia 4.16% | SR leukemia 4.78% | RPMI-8226 leukemia 5.88% | OVCAR-4 ovarian 7.28% | NCI/ADR-RES ovarian 8.32%

Cc1ccccc1-c1nc(C(Cl)Cl)nc2cc(-c3ccccc3)nn12
inactive: SK-MEL-2 melanoma 101% | EKVX NSCLC 57.8% | SN12C renal 81.4% | UO-31 renal 57.2% | TK-10 renal 65.1% | ACHN renal 41.1% | A498 renal 85.4% | CCRF-CEM leukemia 102% | MOLT-4 leukemia 83.9% | SR leukemia 50.2% | RPMI-8226 leukemia 61.6% | OVCAR-8 ovarian 86.9% | OVCAR-5 ovarian 96.4% | OVCAR-4 ovarian 77.5% | IGROV1 ovarian 59.9% | OVCAR-3 ovarian 28.3% | HS 578T breast 70% | NCI/ADR-RES ovarian 65.3%

NCCNc1nc(-c2ccccc2)nc2nc(-c3ccccc3)oc12
active: SR leukemia 7.63%
inactive: SK-MEL-2 melanoma 107% | EKVX NSCLC 102% | SN12C renal 80.6% | UO-31 renal 69.6% | TK-10 renal 119% | ACHN renal 79% | A498 renal 90% | CCRF-CEM leukemia 91.5% | MOLT-4 leukemia 73.6% | RPMI-8226 leukemia 68.7% | OVCAR-8 ovarian 97.7% | OVCAR-5 ovarian 105% | OVCAR-4 ovarian 96.5% | IGROV1 ovarian 81.8% | OVCAR-3 ovarian 88.2% | HS 578T breast 91.3% | NCI/ADR-RES ovarian 91.8%

O=C1CCCC=CC[C@H]2C=C(Cl)C(=O)C2=CC[C@H](CCCCC(F)(F)F)OC(=O)CCCC=CC[C@H]2C=C(Cl)C(=O)C2=CC[C@H](CCCCC(F)(F)F)OC(=O)CCCC=CC[C@H]2C=C(Cl)C(=O)C2=CC[C@H](CCCCC(F)(F)F)O1
active: CCRF-CEM leukemia 8.35% [6.25 µM] | RPMI-8226 leukemia 4.9% [6.25 µM] | OVCAR-8 ovarian 8.78% [6.25 µM]
inactive: SK-MEL-2 melanoma 90.1% [6.25 µM] | EKVX NSCLC 98.4% [6.25 µM] | SN12C renal 56.3% [6.25 µM] | UO-31 renal 78.9% [6.25 µM] | TK-10 renal 148% [6.25 µM] | ACHN renal 71.2% [6.25 µM] | A498 renal 101% [6.25 µM] | MOLT-4 leukemia 15.2% [6.25 µM] | SR leukemia 11.6% [6.25 µM] | OVCAR-5 ovarian 140% [6.25 µM] | OVCAR-4 ovarian 68.7% [6.25 µM] | IGROV1 ovarian 43.7% [6.25 µM] | OVCAR-3 ovarian 14.3% [6.25 µM] | HS 578T breast 81.9% [6.25 µM] | NCI/ADR-RES ovarian 97.6% [6.25 µM]
